From ChEMBL document CHEMBL3988442, “University of Dundee, Small-Polar-MMV Screening Library” (2021)
Screen size: about 48,000 compounds; about 13,000 (27%) showed an effect of 50% or more. This is one part of the list.

What follows are compounds tested on Wolbachia pipientis (assay: Anti-Wolbachia Cell-Based Screen). Details: 5 µM.
Assay type: functional
Set-up: scale not given: in the data most compounds retested in dose-response had high values
`Cc1ccc(OCC(=O)NCc2sccc2C)nc1` was tested, and the “Percent Effect” value was -2.294%. In the case of `O=C(Nc1cccc(OCc2ccc(F)cc2)c1)C1COCCO1` (stereo not drawn), the “Percent Effect” value is reported as -6.014%. `CN(C)CC1CSCCCN1C(=O)c1ccc(-c2ccccc2)cc1` (stereo not drawn) was tested, and the “Percent Effect” value was 105.9%. In the case of `O=C(c1cn(-c2cc(N3CCSCC3)ncn2)cn1)N1CCOCC1`, the “Percent Effect” value is reported as 2.163%. For `CC(C)n1cnc2c1C(C(=O)N1CCCC1)N(CC1CC1)CC2.O=C(O)C(F)(F)F` (stereo not drawn), the “Percent Effect” value was 12.69%. For `CCCC(C)CN1CCC(n2cc(C3CCCC3)nn2)CC1` (stereo not drawn), the “Percent Effect” value was 0.2453%. `CC(C)CCN(C(=O)c1ccc(-n2ncc(C#N)c2N)cc1)C1CC1` was tested, and the “Percent Effect” value was 92.49%. For `Cc1ccn(-c2ccc(NCc3ccnc(N4CCCCC4)c3)nn2)n1`, the “Percent Effect” value was 4.336%. `COCCN1CCC2(CC1)CC1(CCN(S(C)(=O)=O)CC1)N(C)C2=O.O=C(O)C(F)(F)F` was tested, and the “Percent Effect” value was -9.423%. `Cc1noc(C)c1-c1cncc(CC2CCN(C(=O)c3cc[nH]n3)C2)n1` (stereo not drawn) was tested, and the “Percent Effect” value was 110.9%. With `O=C(CN1CCNCC1)NCc1ccc2sccc2c1` the “Percent Effect” value was -21.43%. For `O=C(c1cccc(CNCC2CNc3ccnn3C2)c1)N1CCCC1` (stereo not drawn), the “Percent Effect” value was 2.865%. With `Cc1ccccc1C(C(=O)N(C)Cc1cnn(C)c1)N(C)C` (stereo not drawn) the “Percent Effect” value was -13.96%. In the case of `Cc1cnc(N2C[C@H]3CCCC(N(C)Cc4ccccn4)[C@H]3C2)nc1.O=C(O)C(F)(F)F` (stereo partly drawn), the “Percent Effect” value is reported as -11.38%. In the case of `O=C(Cc1ccccc1C(F)(F)F)N1CCC2(CC1)OCCCC2O` (stereo not drawn), the “Percent Effect” value is reported as 121.4%. `CN1CC(Nc2ccc(Br)cc2C#N)CCC1=O` (stereo not drawn) was tested, and the “Percent Effect” value was -7.586%. With `Cc1noc(C(C)C)c1C(=O)NCc1cccc(CN(C)C)c1` the “Percent Effect” value was 74.15%. For `CC(C)c1noc(CS(=O)(=O)CC(=O)NCC(F)(F)F)n1`, the “Percent Effect” value was -6.707%. In the case of `Cc1ccc(CC(=O)N2CCCn3nnc(Cn4cccn4)c3C2)cc1`, the “Percent Effect” value is reported as -8.474%. With `Cc1nc(C)c(CNCc2nnc3n2CCCC3C(F)(F)F)s1` (stereo not drawn) the “Percent Effect” value was -2.721%. For `O=S(=O)(c1cccs1)N1CCCCC1c1ccn[nH]1` (stereo not drawn), the “Percent Effect” value was 120.2%. `Cc1nc(CN2CCCC(N(C)c3ccc(C#N)cn3)C2)no1` (stereo not drawn) was tested, and the “Percent Effect” value was 1.567%. For `O=S(=O)(NCCSc1nccn1C1CC1)c1ccccc1`, the “Percent Effect” value was 5.63%. For `c1ccc(CN2CCN(C3CCOC4(CCOCC4)C3)CC2)nc1` (stereo not drawn), the “Percent Effect” value was 115.7%. With `CCc1ccc(C(=O)Nc2ccc(CC3CC(=O)NC3=O)cc2)cc1` (stereo not drawn) the “Percent Effect” value was -15.63%. In the case of `COCC1CN(Cc2c(C)noc2C)Cc2cn(C)nc21` (stereo not drawn), the “Percent Effect” value is reported as 8.994%. For `O=c1cc(Cn2ccnc2)nc2n1CCCN(Cc1ccsc1)C2`, the “Percent Effect” value was 9.464%. `COCC(=O)N1CCC(c2cc(N(C)C)cc(C)n2)CC1` was tested, and the “Percent Effect” value was 144.6%. `COCCn1cc(C(=O)N2CCCC2c2cc(C)no2)ccc1=O` (stereo not drawn) was tested, and the “Percent Effect” value was -14.99%. `CN(C)C1Cc2ccccc2N(S(=O)(=O)c2ccccc2C#N)C1` (stereo not drawn) was tested, and the “Percent Effect” value was -15.96%. With `CC(NCc1cccc(COC2CCCC2)c1)c1cnn(C)c1` (stereo not drawn) the “Percent Effect” value was 126.5%. For `COCCN(CC1CCCN(C2Cc3ccccc3C2)C1)C(=O)COC` (stereo not drawn), the “Percent Effect” value was -1.224%. With `CCN(CC)Cc1cnc2n1CCN(Cc1c(C)noc1C)CC2.O=C(O)C(F)(F)F.O=C(O)C(F)(F)F` the “Percent Effect” value was -10.46%. In the case of `CCCn1nc2c(cc1=O)CN(CCS(C)(=O)=O)CC2`, the “Percent Effect” value is reported as 0.2637%. For `O=C(O)CC[C@@H]1CN(c2ncccc2F)CC[C@@H]1N1CCOCC1`, the “Percent Effect” value was 1.489%. `Cc1cc(NC(=O)CN2CCn3c(nnc3C3CC3)C2)n(C)n1` was tested, and the “Percent Effect” value was -5.451%. With `O=C1NCCN1C1CCN(c2ccnc(-c3ccccc3)n2)CC1` the “Percent Effect” value was 10.01%. In the case of `Cc1cc(CN2C[C@@H](C)[C@@]3(CCN(CC(=O)N(C)C)C3=O)C2)oc1C.O=C(O)C(F)(F)F`, the “Percent Effect” value is reported as 15.48%. `Cc1nccn1CCCC(=O)N1CCCC(c2noc(C(C)C)n2)C1` (stereo not drawn) was tested, and the “Percent Effect” value was 94.02%. In the case of `COc1ccc(OCCCNC(=O)NCc2csc(C)n2)cc1`, the “Percent Effect” value is reported as -1.518%. For `CC(C)CNC[C@H]1COCc2nc3cccnc3n21`, the “Percent Effect” value was -3.474%. For `CC(C)c1nc(C2CCCN2CCCc2nc3ccccc3o2)no1` (stereo not drawn), the “Percent Effect” value was 6.375%. In the case of `NC(=O)c1ccc(N2CCCCC2)c(NC(=O)c2cc(Br)ccc2Cl)c1`, the “Percent Effect” value is reported as 10.69%. In the case of `CC(C)OCc1ncn2c1CN(Cc1nccs1)CCC2.O=C(O)C(F)(F)F`, the “Percent Effect” value is reported as 19.89%. In the case of `Cc1cnc(N2CC[C@H]3[C@@H]2CCC(=O)N3c2ccccc2)nc1.O=C(O)C(F)(F)F`, the “Percent Effect” value is reported as 112.6%. For `Cn1ccnc1CN1CCN(CC(O)c2cc(F)ccc2F)CC1` (stereo not drawn), the “Percent Effect” value was 92.89%. For `Cc1c(I)cccc1C(=O)NCC1(CO)CC1`, the “Percent Effect” value was -20.46%. With `Cc1ccc([C@]2(O)CC[C@H]3CN(Cc4cc(C)c(O)c(C)c4)C[C@H]32)nc1.O=C(O)CC(O)(CC(=O)O)C(=O)O` the “Percent Effect” value was -15.37%. `CCN1CCC2(CCN(Cc3nccs3)CC2)C1=O.O=C(O)C(F)(F)F` was tested, and the “Percent Effect” value was -3.246%. `O=S1(=O)COCCN1Cc1ccc(Cl)c(Cl)c1` was tested, and the “Percent Effect” value was 174.3%. `Cc1ccc(CN(C(=O)C(C)NC(N)=O)C2CC2)cc1C` (stereo not drawn) was tested, and the “Percent Effect” value was 10.7%. For `Cc1nc(CCNC(=O)NCC(O)c2cccc(Cl)c2)cs1` (stereo not drawn), the “Percent Effect” value was 5.885%. `CCc1nccn1-c1cncc(C2CCCN2Cc2ccccn2)n1` (stereo not drawn) was tested, and the “Percent Effect” value was 112.2%. `CC(C)Cc1nc(CS(=O)(=O)C(C)C(=O)N2CCOCC2)no1` (stereo not drawn) was tested, and the “Percent Effect” value was 1.312%. With `Cc1nnc([C@@H]2CC[C@@H]3[C@@H](CCN3S(=O)(=O)C3CC3)O2)o1` the “Percent Effect” value was 10.23%. In the case of `Cc1ncsc1CCN(C)C(=O)C(c1cccnc1)N1CCOCC1` (stereo not drawn), the “Percent Effect” value is reported as 2.321%. In the case of `Cc1ccc(N2CC[C@@H]3O[C@@H](c4ccncn4)C[C@H]3C2)nn1`, the “Percent Effect” value is reported as 17.26%. For `Cc1cccc(CN2C(=O)CCC23CCN(c2ccccn2)CC3)n1.O=C(O)C(F)(F)F.O=C(O)C(F)(F)F`, the “Percent Effect” value was 98.24%. For `CCC(C)(C)C(=O)N1C[C@@H]2C[C@@H](c3nnc(C)[nH]3)O[C@@H]2C1`, the “Percent Effect” value was 92.76%. In the case of `Cc1ccc(N2CCCC(NCCCS(C)(=O)=O)C2)nn1` (stereo not drawn), the “Percent Effect” value is reported as 0.9171%. For `Cc1nc(C)c(C(=O)NCc2nc3cccc(C)c3n2C)o1`, the “Percent Effect” value was 31.6%. In the case of `O=C(COCC1CC1)Nc1cc(S(=O)(=O)NC2CC2)ccc1F`, the “Percent Effect” value is reported as 1.35%. For `Cc1nn(C)c2c(NCCCn3cccn3)ncnc12`, the “Percent Effect” value was 1.711%. For `O=C(c1cccnc1O)N1CCCN(c2cccnn2)CC1`, the “Percent Effect” value was -5.126%. With `CN(C)C(=O)c1noc2c1CN(C(=O)CCCN1CCCCC1)CC2` the “Percent Effect” value was -13.23%. For `Cc1nnc2sc(-c3cc(C(C)C)n[nH]3)nn12`, the “Percent Effect” value was -19.82%. In the case of `O=C(CCc1cccc(Cl)c1)NS(=O)(=O)Cc1ccon1`, the “Percent Effect” value is reported as -7.174%. `CC1(C)CNC(=O)c2nc(-c3ccccc3)[nH]c2C1` was tested, and the “Percent Effect” value was 3.068%.
